This is a sample that favours compounds with a hit; in the whole collection about 2.3% have one here.
M1 ag: human M1 muscarinic receptor agonists, primary screen, Fluo-8 calcium fluorescence, CHO-K1 cells, HTS | Muscarinic acetylcholine receptor M1 (Homo sapiens), P11229 | AID 588814, 2011 | CHO-K1 hM1, agonist mode; 0% DMSO, 100% acetylcholine EC100 | hit rate 0.33% among 360,000 | activation, % at 3 µM;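 active means activation above the run's mean compound activation plus 3 SD, cut at about 16% in these data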;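 further: peak over basal fluorescence ratio within a 140 s kinetic read after compound addition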
Target sequence (P11229 whole entry, looked up): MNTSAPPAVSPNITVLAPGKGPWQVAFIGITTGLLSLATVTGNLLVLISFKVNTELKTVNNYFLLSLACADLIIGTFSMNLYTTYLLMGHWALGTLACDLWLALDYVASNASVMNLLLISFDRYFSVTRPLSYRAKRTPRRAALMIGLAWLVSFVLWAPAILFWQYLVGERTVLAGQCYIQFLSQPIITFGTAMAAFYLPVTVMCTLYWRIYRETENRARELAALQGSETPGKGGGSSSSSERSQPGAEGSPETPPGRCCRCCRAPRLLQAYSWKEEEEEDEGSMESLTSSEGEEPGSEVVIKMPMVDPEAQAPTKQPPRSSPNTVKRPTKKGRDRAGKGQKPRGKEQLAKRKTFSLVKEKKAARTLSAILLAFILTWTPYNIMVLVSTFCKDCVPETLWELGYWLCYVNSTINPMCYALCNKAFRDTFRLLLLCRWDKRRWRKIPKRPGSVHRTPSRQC
CHO-K1 Ca antag: counter-screen for M1 antagonists: effect in parental CHO-K1 cells. AID 602250. inhibition, % at 3 µM. ATP-induced calcium, Fluo-8 fluorescence. hit rate 0.6% among 360,000;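 active means inhibition above a per-plate cutoff, the plate's mean sample inhibition plus 3 SD, cut at about 24% in these data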;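 further: 0% = DMSO plus EC80 ATP and 100% = DMSO alone without ATP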
CHRM1 PAM: human M1 muscarinic receptor positive allosteric modulators, primary screen, CHO-K1 cells, Fluo-8 calcium fluorescence, 1536-well. Muscarinic acetylcholine receptor M1 (Homo sapiens), P11229. activation, % at 3 µM. AID 588819, 2011. hit rate 0.088% among 360,000. CHO-K1 hM1, ACh EC20; 0% = ACh EC20, 100% = maximal ACh; in the data active means activation above about 19%, passing the limit was not always enough
CHRM1 antagonist: human M1 muscarinic receptor antagonists, primary screen, CHO-K1 cells, Fluo-8 calcium fluorescence, 1536-well | Muscarinic acetylcholine receptor M1 (Homo sapiens), P11229 | CHO-K1 hM1, ACh EC80 antagonist | inhibition, % at 3 µM | hit rate 1.3% among 360,000 | AID 588852, 2011;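 active means percent inhibition above its own plate's cutoff, namely the mean of that plate's compound wells plus 3 SD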;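 further: peak over basal fluorescence ratio during 140 s after agonist addition; 0% = ACh EC80 plus DMSO and 100% = DMSO alone without agonist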
M1 PAM parental: nonselective calcium activators in parental CHO-K1 cells, primary screen, counter-screen for M1 PAM project, cell-based, Fluo-8 calcium fluorescence, full deck, 1536-well | ATP EC20; 0% at ATP EC20, 100% at ATP max | activation, % at 3 µM | hit rate 0.02% among 360,000;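 active means activation above the run cutoff, the mean activation of all test compounds plus 3 SD, cut at about 40% in these data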;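 further: peak over basal fluorescence ratio in a 140 s read after ATP addition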
CHO-K1 Ca ag: counter-screen for M1 agonists: effect in parental CHO-K1 cells | Fluo-8 calcium fluorescence; scaled to maximal ATP response, vehicle zero | activation, % at 3 µM | hit rate 0.48% among 360,000; in the data active means activation above about 15%;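 further: untransfected CHO-K1 host cells lacking M1 receptor as counterscreen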
Starred values were filed as active, the others as inactive.

SMILES | M1 ag | CHO-K1 Ca antag | CHRM1 PAM | CHRM1 antagonist | M1 PAM parental | CHO-K1 Ca ag
CN(C)c1ccc(NS(=O)(=O)c2cc(Cl)ccc2Cl)cc1 | -11 | 0 | -21 | 18 | 8 | 1
O=C(Cn1ccc2cc(S(=O)(=O)N3CCCC3)ccc21)NCCc1ccccc1 | -1 | 3 | 9 | -9 | -2 | 1
C(=C\c1ccccc1)/CN1CCN(C(c2cc3ccccc3o2)c2nnnn2-c2ccc3c(c2)OCCO3)CC1 (stereo unspecified) | -4 | -9 | -25 | 76* | 4 | 1
CC1CCC(NC(=O)C2COc3ccccc3O2)CC1 (stereo unspecified) | -6 | 21 | 2 | -5 | -8 | -1
CCOC(=O)COc1cc2c3c(c(=O)oc2cc1C)CCCC3 | -5 | 5 | -22 | 48* | 15 | 3
CN(C)CCNC(=O)Nc1ccc(F)cc1F | -1 | -11 | 11 | -7 | 4 | 0
CC1(C)C[C@H]2C3=CCC4[C@@]5(C)CC[C@H](O[C@@H]6O[C@H](C(=O)O)[C@@H](O)[C@H](O)[C@H]6O)[C@@](C)(CO)C5CC[C@@]4(C)[C@]3(C)C[C@H](O)[C@@]2(CO)[C@@H](O)[C@@H]1O (stereo partly specified) | -4 | -2 | 9 | -4 | 0 | 0
CC(=O)c1cnc(Nc2ccccc2)s1 | -4 | -5 | 9 | -1 | 20 | 1
O=S(=O)(c1ccccc1)c1cnc(-c2ccccc2)nc1N1CCCCC1 | -2 | -11 | -2 | 6 | 13 | 0
O=C1CCCN1CCCNc1nc(NCc2ccccc2)nc2ccsc12 | 92* | 84* | -33 | 101* | -16 | 86*
N#Cc1c(SCC(N)=O)nc(-c2ccccc2)c2c1CCCC2 | -4 | -11 | 5 | -2 | 21 | 0
O=C(OC(c1ccccc1)c1nccc2ccccc12)c1cc([N+](=O)[O-])cc([N+](=O)[O-])c1 (stereo unspecified) | -8 | 4 | -18 | 35* | 17 | 12
O=C(Nc1nnc(SCc2ccccc2)s1)C1=COCCO1 | -7 | -1 | -10 | 9 | -17 | 2
CCCCNc1ccc2c3c(cccc13)C(=O)N(CCCC)C2=O | 296* | 93* | -27 | 90* | -23 | 348*
CCCCCC(=O)Nc1ccc(N2CCN(CC)CC2)c(Cl)c1 | -7 | -3 | -23 | 69* | 16 | 0
CCSc1nsc(NC(=O)Nc2cccc(F)c2)n1 | 4 | 19 | -12 | 38* | 5 | 18*
O=C(NCCNC(=O)c1cccnc1)c1ccc(Br)cc1 | 0 | -8 | 5 | -7 | -12 | 1
CCOC(=O)C1CCCN(CCC(=O)Nc2cc(OC)ccc2OC)C1 (stereo unspecified) | 16* | -3 | 1 | -5 | -2 | 0
O=C1CCCCC1(O)Cc1ccc2c(c1)OCO2 (stereo unspecified) | 1 | -7 | 6 | -6 | -4 | 0
Cc1c(Cl)c([N+](=O)[O-])nn1CCCC(=O)Nc1c(C)n(C)n(-c2ccccc2)c1=O | -8 | -9 | -25 | 67* | 18 | 1
COCCNC(=O)C1(C)CCCN(C(=O)c2cccc(OC(F)(F)F)c2)C1 (stereo unspecified) | -1 | 4 | -2 | -2 | -1 | 0
Cn1c(=O)c(C#N)c(-c2ccc(F)cc2)c2cc(C(=O)c3cc(Cl)cc(Cl)c3O)cnc21 | 3 | 12 | -12 | 31* | -11 | 14
CN(C)CCCN1c2ccccc2Sc2ccc3ccccc3c21 | -6 | -3 | -30 | 82* | 6 | 6
COc1cc(Cl)c(C)cc1NCC(=O)Nc1cccc(S(=O)(=O)N2CCCC2)c1 | -4 | -11 | 3 | 3 | -1 | 0
CN1CCC(n2[nH]c(-c3ccccc3)c(Cc3ccccc3)c2=O)CC1 | -8 | -12 | -30 | 100* | 9 | 2
SMILES | M1 ag | CHO-K1 Ca antag | CHRM1 PAM | CHRM1 antagonist | M1 PAM parental | CHO-K1 Ca ag
Fc1ccc(-c2[nH]ncc2CN2CCN(c3ccc(F)cc3)CC2)cc1 | 17* | -6 | 10 | -8 | 12 | 3
CC1=C/C(=C\C=C(C#N)C#N)N(C)c2ccccc21 | 22* | 4 | -6 | 11 | 2 | 27*
COCc1cc(C)nc2sc(C(=O)NCCO)c(-n3cccc3)c12 | -6 | 7 | 9 | -4 | 17 | 1
Cc1c(C)n2c(SCC(=O)N3CCCCC3)nnc2[nH]c1=O | -1 | -5 | 7 | -9 | 10 | 2
Cc1ccc(/C=C/C(=O)NCCc2cccc(Cl)c2)o1 | 0 | 0 | 13 | -13 | 14 | 1
COc1ccc(-c2c(NC(=O)c3ccco3)n(C)c3ccccc3c2=O)cc1 | -4 | -35 | -3 | 10 | -10 | 0
O=S(=O)(c1cccs1)N1CCN(CC(O)COc2cc(Cl)ccc2Cl)CC1 (stereo unspecified) | 7 | 23 | -13 | 23* | 3 | 9
N#CC12C(=O)NC(=O)C1(C#N)C21CCCC1 (stereo unspecified) | -2 | -12 | 8 | -13 | 17 | 1
c1ccc(CCCNc2ncnc3nc[nH]c23)cc1 | 21* | -2 | -5 | 2 | 16 | 8
COc1ccc(S(=O)(=O)N2CCCC(C(=O)NCc3ccco3)C2)cc1OC (stereo unspecified) | -3 | -14 | 8 | -14 | -1 | 0
CC(=O)ON1C(C)(C)Cc2noc(N)c2C1(C)C | -2 | -3 | -3 | 11 | 13 | 0
COCc1cc(C)nc(SCC(=O)Nc2cccc3cccnc23)c1C#N | -1 | 25* | -3 | 4 | -15 | 0
CCCCC(CC(O)COCCC)c1n[nH]c(=S)n1-c1ccccc1 (stereo unspecified) | -3 | -8 | -1 | 3 | 16 | 1
COC(=O)c1ccc(CSc2nnnn2C)o1 | -4 | -10 | -18 | 43* | 20 | 0
O=C(C#Cc1cccc([N+](=O)[O-])c1)c1ccccc1 | -4 | 27* | 2 | 7 | -1 | 0
O=C(NC(=S)NNC(=O)c1cccs1)c1ccc(Br)o1 | 33* | -6 | -4 | -16 | 0 | 14
CN1CCC(=C2c3ccccc3CCc3sccc32)CC1 | -4 | -3 | -26 | 98* | 17 | 2
Cc1ccc(C(NC(=O)C2CCN(CCOc3ccccc3)CC2)c2ccccn2)cc1 (stereo unspecified) | -9 | -14 | -24 | 33* | 10 | 1

Bioassay records as filed in PubChem BioAssay.
